Tau ThT inhib – blocks human tau fibril formation measured by thioflavin T | P10636 | recombinant tau K18 P301L, heparin-induced fibrillization, ThT fluorescence | Potency, µM (doses to about 57.4 µM), without a hit: top-dose activity, negative = inhibition, actives largely listed as inhibitors | 270,000 compounds, 2.1% hits | AID 1460; also: potency is read from the fitted curve at half-maximal effect; nearly all actives have a fitted effect of over 55% in size
Target sequence (P10636 561-689 P618L limits assumed): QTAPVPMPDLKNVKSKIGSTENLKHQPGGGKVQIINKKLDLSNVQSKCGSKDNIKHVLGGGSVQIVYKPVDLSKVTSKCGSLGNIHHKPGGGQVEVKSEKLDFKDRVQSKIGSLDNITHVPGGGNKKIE
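K18 P301L tau (15 uM + 0.24 uM Alexa 594-tagged), heparin 20 uM, NaOAc pH 7, 6 h 37 C; ThT 30 uM, 1 h RT, ex 450/em 510 nm.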
Coupling enz – coupling enzyme interference in Giardia aldolase counter-screen. coupling enzyme system counterscreen, AmpLite Red fluorescence. activity change, negative = inhibition, % at 58.2 µM, hits read low. 290,000 compounds, 0.67% hits. AID 2472; in the data active = activity change below about -30%
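Activity here indicates interference with the coupling reaction, not aldolase inhibition. Compounds at 57.5 uM final met coupling enzymes for 10 min at RT; substrate and AmpLite Red detection followed, with a 525/598 nm fluorescence read after 20 min.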
G9a block – inhibitors of human histone lysine methyltransferase G9a. AID 504332. Q96KQ7. Potency, µM (top dose mostly 102 µM), for inactives: at the highest dose activity, negative = inhibition, hits mostly inhibitors. 350,000 compounds, 8.8% hits. G9a H3K9 monomethylation, AlphaScreen, 2 h; also: potency is read from the fitted curve at half-maximal effect; nearly all actives have a fitted effect of over 75% in size
Target sequence (Q96KQ7 913-1193 limits assumed): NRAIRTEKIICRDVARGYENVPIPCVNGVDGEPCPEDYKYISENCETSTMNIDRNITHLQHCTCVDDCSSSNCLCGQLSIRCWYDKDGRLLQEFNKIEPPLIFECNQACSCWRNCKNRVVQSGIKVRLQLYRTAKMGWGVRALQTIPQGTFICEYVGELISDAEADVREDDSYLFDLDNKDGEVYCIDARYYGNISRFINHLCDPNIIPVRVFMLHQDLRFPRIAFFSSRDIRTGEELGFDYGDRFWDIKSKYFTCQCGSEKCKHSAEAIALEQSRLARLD
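Readings reflect AlphaScreen signal from monomethyl-H3K9 antibody detection. HMT at 20 nM; substrate b-H3K9 500 nM; cofactor SAM 20 uM; 2 h RT reaction; compounds tested as titrations in qHTS with 15 min preincubation.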
Sfp PPTase inh – Sfp phosphopantetheinyl transferase inhibition. Potency, µM, inactives show largest response in the series, negative = inhibition, most hits filed as inhibitors. 310,000 compounds, 3.5% hits. Biochemical Sfp PPTase activity, qHTS. Q9F4F7;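 also: the enzyme is Sfp with the accession as filed and its product quenches rhodamine fluorescence; potency is read from the fitted curve at half-maximal effect; 0% = enzyme reaction without inhibitor and -100% = no enzyme wells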
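Fluorescence-quenching assay with 15 nM Sfp, 5 uM rhodamine-CoA and 12.5 uM BHQ-2-labelled ybbR peptide in pH 7.6 Hepes/MgCl2 buffer. Enzyme was pre-incubated with compound for 15 min at room temperature. Rate was taken from the 30-min fluorescence change (525/598 nm).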
Tau fibril FP – blocks human tau fibril formation measured by polarization; Potency, µM (top dose mostly 57.7 µM), for the others: at the highest dose activity, negative = inhibition, most hits filed as inhibitors; P10636; 280,000 compounds, 0.39% hits; K18 P301L tau heparin fibrillization, Alexa594 FP, 6 h; AID 1468; also: potency is read from the fitted curve at half-maximal effect; nearly all actives have a fitted effect of over 55% in size
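K18 P301L tau (15 uM unlabeled/0.24 uM Alexa 594-labeled, final) + compound + heparin 20 uM final; 100 mM NaOAc pH 7; 6 hr 37 C; ThT 30 uM final added, 1 hr RT; FP ex 555/em 632 nm.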
Tau fluor counter – counter-screen for tau fibril formation inhibitors | tau K18 P301L (four-repeat tau fragment) Alexa594 fluorescence, heparin fibrillization | Potency, µM (series often up to 57.7 µM), for inactives: at the top dose activity change, negative = decrease | 280,000 compounds, 0.93% hits; also: potency is read from the fitted curve at half-maximal effect; nearly all actives have a fitted effect of over 55% in size
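Human K18 P301L tau (15 uM unlabeled plus 0.24 uM Alexa 594-labeled, final) in 100 mM sodium acetate pH 7 was mixed with compound and 20 uM heparin and incubated 6 hr at 37 C.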
The depositor's hits bear a star; ? = inconclusive; nt = no result given; ! = not confirmed by another sample; [ ] = another dose, or the depositor's remark. Shown are actives, neighbours in structure and some others; about 11% of the full set was active somewhere. Unless noted, calls follow the shape of the dose curve; as a rule, active = well fitted curve in the direction sought with a large enough effect; inconclusive = small, poorly fitted or top-dose-only effect, or another doubt; inactive = no such curve, though single readings can be large; an effect the other way counts as inactive or inconclusive. Unless noted, % is scaled to controls: 0 for no effect and ±100 for the full control effect.

SMILES | Tau ThT inhib | Coupling enz | G9a block | Sfp PPTase inh | Tau fibril FP | Tau fluor counter
O=C(CCC(=O)N1CCN(c2ccccc2F)CC1)c1ccc(F)cc1 | ? | 0 | nt | 3% | -6% | -17%
CC(C)CN(C(=O)CSc1nnc2ccccn12)c1c(N)n(CC(C)C)c(=O)[nH]c1=O | -11% | 0 | 45µM* | -1% | -2% | -6%
CCOc1ccc(CN2CCN(S(=O)(=O)c3ccc(Cl)cc3)CC2)cc1 | -9% | nt | 2.2µM* | nt | -4% | -18%
CC(=O)OCC(NC(=O)C(COCc1ccccc1)NC(=O)OC(C)(C)C)C1OC(n2ccc(=O)[nH]c2=O)C(OC(C)=O)C1OC(C)=O (centres undefined) | nt | 2 | nt | 10% | nt | nt
Cc1nc2c(C(=O)NCc3ccccc3)c[nH]n2c(=O)c1Cc1ccccc1Cl | -17% | nt | -25%[59 µM] | nt | 3% | -10%
COC(=O)CC1C(=O)NCCN1C(=O)CSc1nc2ccccc2s1 (centres undefined) | ? | -2 | 7.1µM* | 71µM* | ? | -12%
Cc1ccc(N2C(=O)CC(Sc3ncn[nH]3)C2=O)cc1C (centres undefined) | -13% | 2 | 2µM* | 50µM* | 0% | -3%
CCS(=O)(=O)c1nc(S(=O)(=O)c2ccc(C)cc2)c(N2CC(C)OC(C)C2)s1 (centres undefined) | nt | nt | nt | 7% | nt | nt
C/C=C(\C)[C@H](O)C[Si](C)(C)c1ccccc1 | 0% | 1 | nt | -7% | 3% | -3%
COC(=O)c1cc(OC)c(OC)cc1NC(=O)c1ccc2c(c1)CCN2S(=O)(=O)c1ccccc1 | -1% | nt | 7%[59 µM] | nt | 3% | -6%
Cc1ccc2oc(=O)c3cc(C(=O)NCCCN4CCN(C)CC4)sc3c2c1 | nt | -2 | -21% | 10% | nt | nt
CCC(C(=O)O)N1C(=O)/C(=C/C(C)=C/c2ccccc2)SC1=S (centres undefined) | 18µM* | 20 | ? | ? | -12% | -22%
Cc1ccccc1OCCNc1cc(N2CCNCC2)ccc1[N+](=O)[O-] | 16µM* | 2 | 32µM* | -2% | ? | ?
COc1ccc(C)cc1NC(=O)C(c1ccccc1)N1CCNC(=O)C1 (centres undefined) | 1% | 0 | 50µM* | 20% | 2% | 6%
CCCNC(=O)c1ccc(N2CCC3(CC2)CC(c2ccccc2)=NO3)c(NC(=O)Cc2ccc(F)cc2)c1 | nt | 0 | 50µM* | 6% | nt | nt
CCOC(=O)c1c(-c2cccs2)csc1NC(=O)c1ccco1 | 1% | 1 | -17%[59 µM] | 10% | -2% | 2%
COc1ccc(/C=N/Nc2nc(N3CCCC3)nc(N3CCCC3)n2)cc1O | -9% | 0 | 3.5µM* | 14% | 14% | -5%
Cc1ccc(N2CCn3c2nc2c3c(=O)n(Cc3cccc(Cl)c3)c(=O)n2C)cc1C | 1% | nt | -5%[59 µM] | nt | -2% | -6%
O=C(CCc1ccccc1)NNC(=S)NC(=O)c1ccccc1 | -10% | -5 | 4.5µM* | ? | 6% | 0%
CCCN1C(=O)C2(SC(NC(C)=O)=NN2C(C)=O)c2cc(C)ccc21 (centres undefined) | 5% | -2 | -5% | 14% | 3% | 11%
Cc1cc(C)cc(N=Cc2ccc([N+](=O)[O-])s2)c1 | ? | -21 | 40µM* | 12% | -8% | -19%
CCOC(=O)c1c(CC(C)C)csc1N | 6% | -1 | 40µM* | 2% | 5% | -9%
Cc1nn2c(-c3cccc(NC(=O)CSc4nc5ccccc5o4)c3)nnc2c2ccccc12 | ? | 7 | 16µM* | 56µM* | 2% | -14%
O=C(NNc1c2ccccc2nc2ccccc12)C(O)c1ccccc1 (centres undefined) | 14µM* | -7 | 1%[12.7 µM] | 0% | 11% | ?
COC(=O)c1c(-c2cccs2)csc1NC(=O)c1ccc(C(C)C)cc1 | ? | nt | 2.8µM* | nt | ? | -19%
NCCc1cnc[nH]1 | -12% | 4 | 8.4µM*! | ? | -4% | -10%
